# HT1080 IDH1KD tx – qHTS for induction of synthetic lethality in tumor cells producing 2HG: qHTS for the HT-1080-IDH1KD cell line; AID 686971, 2013; 360,000 tested, 2% active; HT-1080 IDH1 knockdown viability, ATP luminescence, 48 h; Potency, µM (highest dose often 46.1 µM), for the others: at the highest dose activity, negative = toxicity, usual class: cytotoxic;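 note: potency is the fitted concentration of half-maximal effect; 0% = DMSO wells and -100% = cell-free medium wells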
#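 After a 2 h attachment period, IDH1KD HT-1080 cells took pin-transferred compound for 48 h at 37 °C; ATP-based luminescence after 10 min room-temperature reagent incubation reported viability.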
# DT40 TDP1 no CPT – qHTS for Inhibitors of human tyrosyl-DNA phosphodiesterase 1 (TDP1): qHTS in cells in absence of CPT; AID 686978, 2013; Potency, µM (doses to about 46.2 µM), inactives show at the highest dose activity change, negative = growth inhibition, most hits filed as inhibitors; DT40 Tdp1-/- hTDP1 cells, no CPT, ATP luminescence, 48 h; 420,000 tested, 15% active; note: potency is the fitted concentration of half-maximal effect; nearly all actives have a fitted effect of over 55% in size
#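 Compound effects on proliferation are scored in DT40 Tdp1-/-;hTDP1 cells in the absence of CPT. ATP levels (CellTiter-Glo luminescence) are recorded after a ≥48 hr, 37 °C incubation.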
# DT40 TDP1 CPT – qHTS for Inhibitors of human tyrosyl-DNA phosphodiesterase 1 (TDP1): qHTS in cells in presence of CPT; AID 686979, 2013; 420,000 tested, 12% active; chicken DT40 Tdp1-/-;hTDP1 cells + 20 nM CPT, ATP luminescence, 48 h; Potency, µM (series often up to 46.2 µM), inactives show at the top dose activity change, negative = growth inhibition, actives largely listed as inhibitors; note: potency is the fitted concentration of half-maximal effect; nearly all actives have a fitted effect of over 55% in size
#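 Cell growth measured by CellTiter-Glo luminescence after a minimum 48 h, 37 C compound exposure with 20 nM CPT in Tdp1-knockout DT40 cells stably expressing hTDP1, seeded 400/well; qHTS titration format.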
# IL1B secr inh – qHTS for Inhibitors of Inflammasome Signaling: IL-1-beta AlphaLISA Primary Screen | THP-1 LPS/ATP IL-1B secretion, AlphaLISA, 16 h; stronger effect = lower value | activity change, % at 57.5 µM | 360,000 tested, 4.7% active | AID 743279, 2014; in the data active = activity change below about -50%; inconclusive = mostly about -30% to -49%
#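 THP-1 cells pretreated 1 hr with compounds (up to 57.5 uM final), then stimulated with LPS (250 ng/mL final) plus ATP (1.25 mM final); secreted IL-1B measured by AlphaLISA after 16 hr, decreased signal indicating inhibition.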
# HT1080-NT tox – qHTS for induction of synthetic lethality in tumor cells producing 2HG: qHTS for the HT-1080-NT fibrosarcoma cell line. HT-1080-NT fibrosarcoma viability, CellTiter-Glo ATP luminescence, 48 h. Potency, µM (top dose mostly 46.1 µM), for inactives: top-dose activity, negative = less viability, hits mostly cytotoxic. 360,000 tested, 1.6% active. AID 686970, 2013;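 note: NT is the 2HG producing partner of a matched IDH1 knockdown line; potency is the fitted concentration of half-maximal effect; 0% = DMSO-treated cells and -100% = media-only wells without cells; nearly all actives have a fitted effect of over 55% in size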
#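 HT-1080-NT fibrosarcoma cells (2HG-overproducing), 750 cells/well in RPMI with 5% FBS, dosed after 2 h and incubated 48 h at 37C. CellTiter-Glo luminescence normalized to DMSO and no-cell wells; concentration-response curves fitted and classed.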
# An asterisk follows results filed as active; i = inactive; ? = inconclusive; nt = not tested or not shown; [ ] = remark or other dose. Rows were chosen to be rich in hits. Some 19% of all compounds tested hit in one or more screens of this group. Unless noted, calls come from the whole dose curve; as a rule, active = well fitted curve in the direction sought with a large enough effect; inconclusive = small, poorly fitted or top-dose-only effect, or another doubt; inactive = no such curve, though single readings can be large; an effect the other way counts as inactive or inconclusive. Unless noted, % is set by controls: 0 for no effect and ±100 for the full control effect.
SMILES,HT1080 IDH1KD tx,DT40 TDP1 no CPT,DT40 TDP1 CPT,IL1B secr inh,HT1080-NT tox
CCCC(C)C(=O)Nc1nc(C)c(-c2csc(Nc3ccc(Cl)cc3)n2)s1 (stereo unspecified),-8%,26µM*,?,-3,0%
CCO/C(C)=N/n1c2nc3ccccc3nc2c2c(=O)n(Cc3ccccc3Cl)c(C)nc21,6%,26µM*,?,?,24%
O=C(CSc1nnc(NC(=O)c2c(F)cccc2F)s1)NCc1ccc(F)cc1,-1%,1%,-3%,-1,-10%
CCOc1ccccc1CN(CCc1ccc2c(c1)OCO2)Cc1ccccn1,?,16µM*,?,-10,-25%
COC(=O)C1C(=O)C(C(=O)/C=C/c2ccco2)C(=O)CC1(C)C (stereo unspecified),nt,4%[9.04 µM],5%[9.04 µM],nt,nt
COc1ccc(CCNC(=O)c2ccc3c(c2)N(Cc2ccccc2F)C(=O)c2ccccc2S3(=O)=O)cc1OC,nt,10µM*,16µM*,nt,nt
COCCNC(=O)C1(C)CCCN(Cc2ccc(OCc3ccccc3)cc2)C1 (stereo unspecified),-11%,21µM*,26µM*,-23,-5%
COc1cccc(N2CCN(C(=O)c3ccc(CS(=O)c4ccc(Cl)cc4)o3)CC2)c1 (stereo unspecified),1.8µM*,0.92µM*,0.73µM*,24,?
COC(=O)c1c(-c2cccs2)csc1NC(=O)c1cccnc1,-2%,15µM*,16µM*,-65*,-8%
COc1ccccc1-c1nc(N2CCOCC2)c2ccccc2n1,nt,-27%,-2%,nt,nt
CC1=CC(C)(C)N2C(=O)C3(C(C#N)=C(N)OC4=C3C(=O)CC(C)(C)C4)c3c(C)c(C)cc1c32 (stereo unspecified),?,?,?,13,?
CCc1ccc(S(=O)(=O)NCCc2csc(-c3ccccc3)n2)s1,6%[9.24 µM],23µM*,?,-26,?
CCOc1ccc(C(=O)c2cn(CC(=O)Nc3ccc(Cl)cc3)c3cc4c(cc3c2=O)OCO4)cc1,nt,13µM*,?,nt,nt
CCC(Cn1nnc2ccccc2c1=O)NC(=O)Nc1cc(OC)cc(OC)c1 (stereo unspecified),nt,-3%,?,nt,nt
O=S(=O)(c1cccc(COc2c(Cl)cccc2Cl)c1)N1CCOCC1,-2%,?,?,-9,-4%
CCOc1ccccc1N1Cc2cc(C)c(C)cc2C1,-3%,?,26µM*,4,0%
COc1ccc(NS(=O)(=O)c2ccc(N3CCCC3)c(NC(=S)Nc3ccc(SC(F)F)cc3)c2)cc1,-26%,18µM*,18µM*,-20,-1%
CCN(CC)S(=O)(=O)c1cccc(C(=O)c2c(C)cc3ccccn23)c1,-14%,21µM*,?,1,0%
CN(C)CCCNC(=O)/C(=C/c1ccc(-c2ccc([N+](=O)[O-])cc2)o1)NC(=O)c1ccccc1,-9%,-24%,?,-16,-20%
Nc1nc(N)c2c(OCc3ccc(C(F)(F)F)cc3)cccc2n1,nt,3.2µM*,5µM*,nt,nt
COc1ccc(CNC(=O)c2cnn(-c3ccc(C)cc3)c2C2CCN(C(=O)OC(C)(C)C)CC2)cc1,nt,21µM*,9.2µM*,nt,nt
CCOC(=O)N1CCN(C(=O)CSc2nc3c(cnn3-c3ccc(Cl)cc3)c(=O)[nH]2)CC1,6%,26µM*,21µM*,17,3%
C/C(=N/NC(=O)c1nnn(-c2nonc2N)c1CSc1ccc(Cl)cc1)c1ccncc1,5%,?,-23%,5,2%
Cn1c(N)nc2nc[nH]c2c1=S,-27%,?,-15%,40,-5%
CC(C)(C)C1CCc2c(sc(NC(=O)c3ccc(Cl)cc3)c2C(=O)NCc2ccco2)C1 (stereo unspecified),nt,-16%,-5%,nt,nt
SMILES,HT1080 IDH1KD tx,DT40 TDP1 no CPT,DT40 TDP1 CPT,IL1B secr inh,HT1080-NT tox
CC(C)CC(=O)Nc1ccc(S(=O)(=O)NCc2ccco2)cc1,0%,?,-15%,56,-9%
COc1cccc(OCc2cc(/C=N/Nc3ccc(C(=O)O)cc3)ccc2OC)c1,?,21µM*,21µM*,19,21µM*
CCOC(=O)CSc1nnc2n1C(C)(C)Cc1ccccc1-2,2%,-2%,8%,-7,0%
COC(=O)c1ccc(NC(=O)C(=O)NCCc2sc3nc(-c4ccc(OC)cc4)nn3c2C)cc1,nt,-23%,7%,nt,nt
CCOc1ccc2nc(N3CCC(C(=O)N4CCN(C5CCCCC5)CC4)CC3)sc2c1,2%,?,8.2µM*,-1,-1%
COCCCN(C(=S)Nc1cccc(Cl)c1)C(C)c1ccncc1 (stereo unspecified),4%,-16%,-21%,6,-1%
COc1ccc(C2=NO[C@H]3C[C@](C(=O)NC(C)C)(S(=O)(=O)c4ccccc4)C[C@@H]23)cc1,2%,-17%,5%,14,1%
Cc1ccc(C(=O)NCCCNC(=O)c2ccc(Cl)cc2)cn1,-1%,?,-1%,0,3%
O=C(Nc1nc(-c2ccc(S(=O)(=O)N3CCCCCC3)cc2)cs1)c1cccs1,-19%,21µM*,?,10,-15%
COc1cc(/C=C/C(=O)Nc2ccc3nc4n(c(=O)c3c2)CCCC4)cc(OC)c1OC,-11%,?,?,?,-3%
COc1ccc(N2CCN(C(=O)c3ccc(NS(=O)(=O)c4cccc(F)c4)cc3)CC2)cc1,-24%,?,?,-4,-6%
O=C(Cn1ncc2c3ccccc3n(Cc3ccccc3F)c2c1=O)NCCN1CCOCC1,8%,?,?,1,7%
COCCN(CCOC)c1nc(-c2ccc(Cl)cc2)nc2ccccc12,-10%,13µM*,18µM*,34,2%
CC(C)(C)OC(=O)N1CCC(CC2CC(c3ccccc3)=NO2)(C(=O)O)CC1 (stereo unspecified),7%,-11%,-3%,54,5%
CCOc1ccc(N(CC(=O)N2CCN(c3ccccc3OC)CC2)S(=O)(=O)c2ccc(C)cc2)cc1,4%,21µM*,?,i,0%
Cc1nc(-c2cccnc2)sc1C(=O)Nc1cccc(C(F)(F)F)c1,18%,18µM*,?,10,10%
COc1ccccc1C(=O)C1CCCN(C(=O)C2=CC(=O)CC(C)(C)O2)C1 (stereo unspecified),10%,2%,-20%,24,0%
COc1cccc(Nc2cc(C)c3ccccc3n2)c1,?,?,-10%,-55*,-23%
CC1CCCCN1c1ncnc(N)c1[N+](=O)[O-] (stereo unspecified),1%,?,?,-78*,-18%
